Experimental findings from PubChem BioAssay AID720724 (Broad Institute, 2013) are described below.

The structures appear in SMILES notation. Results with a measured potency or affinity are listed apart. The source made the active and inactive calls.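 How the source made its calls: active means signal falls with a fitted half-maximal dose at most twice the top dose, in every run; inconclusive means steady partial drop, poor fit, or runs disagree; inactive means flat, rising or too weak in every run.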

The nature of this experiment: EF1alpha-driven Renilla reporter with control 3'UTR suppression – Clone20-Shn3RL cells, dual-Glo, cherry-pick, set 2, counter-screen for Shn3 3'UTR targeting project, dose response (AID 720724). The conditions noted are these: renilla luciferase luminescence, 24 h; series mostly up to 35 µM. On the technique in general: A counterscreen serves to expose hits that act by an unwanted route or on another target.
Take `COc1ccc(NS(=O)(=O)c2ccc(OC)c(N(C)S(=O)(=O)c3ccc(Cl)cc3)c2)cc1`: the call was inactive.

Take `CCOC(=O)N1CCN(c2ccc(S(=O)(=O)N(Cc3ccccc3)Cc3ccccc3)cn2)CC1`: the compound was called inactive.

Take `CCN(CC)Cc1c(O)ccc2c1O/C(=C\C=C\c1ccccc1)C2=O`: the call was inactive.

As to `Cc1cc(C(=O)COC(=O)c2ccccc2O)c(C)n1Cc1cccs1`, the compound was classed as inactive.

`O=C(NCCc1ccccc1)c1ccc2c(c1)OCCCO2`: the call was inactive.

For the compound `CCCCOCCCNc1ncnc2c1[nH]c1ccccc12`, the result was inactive.

Turning to `COc1cc(NC(=O)c2cccc3c(-c4cccnc4)coc23)cc(OC)c1OC`, the result was inactive.

In the case of `CCSc1nnc(NC(=O)c2nc(S(=O)(=O)Cc3ccc(F)cc3)ncc2Cl)s1`, the compound was classed as inactive.

In the case of `O=C(Nc1nc(-c2ccccc2)cs1)C1CCCCN1S(=O)(=O)c1ccccc1` (configuration not stated), the compound was called inactive.

In the case of `CC1Cc2cc(S(=O)(=O)N3CCN(c4ccc(Cl)cc4)CC3)ccc2N1C(=O)C1CC1` (configuration not stated), the compound was classed as inactive.

Consider `Cn1c(=O)c2c(nc(NCc3ccco3)n2CCc2ccccc2)n(C)c1=O`, for which the compound was classed as inactive.

Take `CCn1c(C)cc(C(=O)COC(=O)c2ccccc2[N+](=O)[O-])c1C`: the outcome was inactive.

Regarding `CCOC(=O)Cn1c(S(=O)(=O)Cc2ccccc2Cl)nc(-c2ccccc2)c1-c1ccccc1`, the compound was called inactive.

Take `Cc1cccc(-c2noc(CN(C(=O)C(c3ccccc3)c3ccccc3)C(C)C)n2)c1`: the compound was classed as inactive.

In the case of `O=C(COC(=O)c1n[nH]c2ccccc12)Nc1ccc(S(=O)(=O)N2CCCC2)cc1`, the result was inactive.

In the case of `Cc1ccccc1OCCOC(=O)c1cc(S(=O)(=O)N2CCCCC2)ccc1N1CCOCC1`, the outcome was inactive.

For `CC(Oc1ccc(F)cc1)C(=O)N(CCC1=CCCCC1)c1c(N)n(Cc2ccccc2)c(=O)[nH]c1=O` (configuration not stated), the result was inactive.
